# Screening data (PubChem BioAssay)
# HP1b binding inh = HTS for Inhibitors of HP1-beta Chromodomain Interactions with Methylated Histone Tails; AlphaScreen HP1-beta / biotin-H3K9me3 peptide binding; Potency, µM (doses to about 114 µM), for inactives: at the top dose activity change, negative = inhibition, usual class: inhibitors; actives 0.56% (n = 390,000); AID 540317, 2011; further: nearly all actives have a fitted effect of over 70% in size
# Target sequence (P83916 whole entry, looked up): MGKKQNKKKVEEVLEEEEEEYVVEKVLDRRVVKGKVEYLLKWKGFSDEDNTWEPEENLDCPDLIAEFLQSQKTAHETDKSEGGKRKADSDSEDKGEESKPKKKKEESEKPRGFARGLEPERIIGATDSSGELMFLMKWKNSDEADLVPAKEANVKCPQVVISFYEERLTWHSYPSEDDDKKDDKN
#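 Compound inhibition of the preformed complex between 50 nM HP1-beta and 50 nM biotinylated H3K9me3 peptide was read by AlphaScreen. Buffer was PBS pH 7.4 with 0.01% Tween-20. Incubations ran 30 min at room temperature, with 10 ug/mL donor/acceptor beads.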
# JMJD2A Tudor = qHTS Assay for Inhibitors of JMJD2A-Tudor Domain | Potency, µM (highest dose often 114 µM), for inactives: at the highest dose activity change, negative = inhibition, hits mostly inhibitors | AID 504339, 2011 | actives 4.4% (n = 390,000) | AlphaScreen JMJD2A-Tudor / H3K4me3 peptide binding | Lysine-specific demethylase 4A (Homo sapiens), O75164; further: on the % scale 0 is the no-effect control and ±100 the full control effect; nearly all actives have a fitted effect of over 50% in size
# BAZ2B block = qHTS Assay for Inhibitors of BAZ2B | actives 4.4% (n = 360,000) | Bromodomain adjacent to zinc finger domain protein 2B (Homo sapiens), Q9UIF8 | Potency, µM (titrated, usually from 114 µM), inactives show at the top dose activity change, negative = inhibition, actives largely listed as inhibitors | AlphaScreen BAZ2B-H3K14Ac peptide displacement; further: on the % scale 0 is the no-effect control and ±100 the full control effect; nearly all actives have a fitted effect of over 60% in size
#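 Protein-peptide AlphaScreen: BAZ2B 50 nM, b-H3K14Ac 50 nM, 1x PBS pH 7.4 + 0.01% Tween-20. Preincubation 30 min RT; cpd 30 min RT (top 110 uM); beads 20 min RT, light-protected.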
# G9a inh = qHTS Assay for Inhibitors of Histone Lysine Methyltransferase G9a. Histone-lysine N-methyltransferase EHMT2 (Homo sapiens), Q96KQ7. G9a H3K9 monomethylation, AlphaScreen, 2 h. Potency, µM (series often up to 102 µM), for inactives: top-dose activity, negative = inhibition, most hits filed as inhibitors. actives 8.8% (n = 350,000); further: on the % scale 0 is the no-effect control and ±100 the full control effect; nearly all actives have a fitted effect of over 75% in size
# Target sequence (Q96KQ7 913-1193 limits assumed): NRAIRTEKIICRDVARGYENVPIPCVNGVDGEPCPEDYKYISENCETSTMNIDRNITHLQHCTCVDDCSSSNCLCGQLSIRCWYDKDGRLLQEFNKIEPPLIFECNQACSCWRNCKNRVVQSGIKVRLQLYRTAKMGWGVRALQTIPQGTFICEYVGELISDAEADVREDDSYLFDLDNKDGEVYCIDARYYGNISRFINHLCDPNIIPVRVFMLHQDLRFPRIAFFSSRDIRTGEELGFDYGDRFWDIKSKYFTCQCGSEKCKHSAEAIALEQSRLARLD
#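 Compounds were preincubated with 20 nM G9a for 15 min, after which biotinylated H3K9 peptide (500 nM) and SAM (20 uM) started a 2 h room-temperature reaction. Monomethylated product was quantified by antibody-based AlphaScreen chemiluminescence.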
# Sfp inh = qHTS Assay for Inhibitors of Bacillus subtilis Sfp phosphopantetheinyl transferase (PPTase); 4'-phosphopantetheinyl transferase ffp (Bacillus subtilis), Q9F4F7; Biochemical Sfp PPTase activity, qHTS; Potency, µM, inactives show largest response in the series, negative = inhibition, most hits filed as inhibitors; actives 3.5% (n = 310,000); AID 1490, 2009;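 further: the enzyme is Sfp with the accession as filed and its product quenches rhodamine fluorescence; 0% = enzyme reaction without inhibitor and -100% = no enzyme wells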
#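 Fluorescence-quenching assay with 15 nM Sfp, 5 uM rhodamine-CoA and 12.5 uM BHQ-2-labelled ybbR peptide in pH 7.6 Hepes/MgCl2 buffer. Enzyme was pre-incubated with compound for 15 min at room temperature. Rate was taken from the 30-min fluorescence change (525/598 nm).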
# The depositor's hits bear a star; ? = inconclusive; . = no result shown; [ ] = dose if it differs, or a comment. Hits are enriched below; roughly 12% of the tested compounds scored in any of these assays. The call rests on the fitted dose curve; in most records, active means well fitted curve in the direction sought with a large enough effect; inconclusive means small, poorly fitted or top-dose-only effect, or another doubt; inactive means no such curve, though single readings can be large; an effect the other way counts as inactive or inconclusive. Potency means the concentration at half of the fitted maximal effect.
SMILES,HP1b binding inh,JMJD2A Tudor,BAZ2B block,G9a inh,Sfp inh
CCC(=O)c1ccc(OCC(=O)OCC(=O)Nc2cccc(S(=O)(=O)N3CCOCC3)c2)cc1,23%,-14%,.,.,.
Cc1[nH]c2ccccc2c1SCC(=O)O,35%,-10%,-22%,?,5%
Fc1cccc(/C=C2\CCCC3=C2NC(=S)NC3c2cccc(F)c2)c1 (stereo not drawn),3%,?,?,.,?
COc1ccc(C2=CC(c3ccc(OC)c(OC)c3)NC(=S)N2)cc1 (stereo not drawn),58%,-7%,-27%,32µM*,12%
COCC#Cc1ccc(C2C(C)CCC3C(=O)N4C(CCC(C)C4c4ccc(C#CCOC)cc4)C(=O)N32)cc1 (stereo not drawn),.,.,.,.,3%
CCCC[n+]1c(C)sc2cc(OC)ccc21,50%,16µM*,-36%,?,6.3µM*
Cc1cccc(-n2c(=O)c3c4c(sc3n3c(=S)[nH]nc23)CCC4)c1,28%,18µM*,-30%,?,?
COc1cc2[nH]c(=S)nc(NCc3ccccc3)c2cc1OC,40%,-18%,0%,?,6%
C(=C\c1ccccc1)/C=N/Nc1nc2ccccc2[nH]1,21%,?,-35%,?,14µM*
Cc1cc(NCCCCCCCNc2cc(C)nc3cc([N+](=O)[O-])ccc23)c2ccc([N+](=O)[O-])cc2n1,71µM*,56µM*,.,.,.
Oc1ccc(N=Nc2cccc(Cl)c2)cc1C=Nc1ccc(N2CCOCC2)cc1,?,?,7.9µM*,?,-4%
COc1ccc(Br)c(C(=O)N(C)CC(=O)Nc2ccc(N3CCOCC3)cc2)c1,4%,-16%,1%,20µM*,.
COc1ccccc1C(=O)C1CCCN(Cc2cccc(OCCO)c2)C1 (stereo not drawn),15%,-10%,6%,20%,23%
CCN1CCN(c2cc(C)c3cc(NC(=O)c4ccncc4)ccc3n2)CC1,-6%,-32%,4%,?,-4%
COCCn1nnnc1CN(Cc1ccco1)Cc1cc2cc3c(cc2[nH]c1=O)OCO3,47%,-9%,-5%,-1%[12.7 µM],-5%
CC(=O)OCCCNc1cc(Sc2ccc(Cl)cc2)c2nonc2c1[N+](=O)[O-],5%,-19%,-19%,?,50µM*
COC(=O)Nc1nc(C)c(C(=O)N(C)C)s1,52%,-7%,-2%,-11%[12.7 µM],10%
O=S(=O)(c1ccc(Br)cc1)N1CCn2cccc2C1c1ccc(Br)cc1 (stereo not drawn),9%,-17%,-11%,-19%[59 µM],.
O=C(O)c1c(Cl)c(Cl)c(Cl)c(Cl)c1-c1c2cc(I)c(=O)c(I)c-2oc2c(I)c(O)c(I)cc12,.,.,.,1.8µM*,14µM*
COc1cc2c(cc1OC)CN(c1nc(CN3CCCC3)nc3sc(C)c(C)c13)CC2,0%,?,79µM*,35µM*,?
CS(=O)(=O)C1=NSC2=NC(=O)/C(=C\c3ccc(-c4ccccc4)o3)C(=N)N21,.,.,-6%,50µM*,-13%
COc1cccc(OCCOc2ccc(/C=C3/SC(=S)NC3=O)cc2)c1,?,56µM*,45µM*,7.9µM*,50µM*
O=C(CCCn1c(=S)[nH]c2ccccc2c1=O)N1CCCCC1,35%,56µM*,4%,?,-1%
COc1ccccc1NS(=O)(=O)c1cccc(NC(=O)c2ccc3ccccc3n2)c1,34%,-7%,9%,?,9%
Cc1ccc(S(=O)(=O)N(C)C)cc1NC(=O)COC(=O)C1CCCC1,20%,20µM*,-3%,-18%,.
SMILES,HP1b binding inh,JMJD2A Tudor,BAZ2B block,G9a inh,Sfp inh
Cn1c(N)c(C(=O)COC(=O)c2cc(-c3ccco3)nc3ccccc23)c(=O)n(C)c1=O,?,56µM*,-26%,7.9µM*,13µM*
CC(=O)Nc1ccc(NC(=O)C(Cc2ccccc2)N2Cc3ccccc3C2=O)cc1 (stereo not drawn),1%,-15%,-12%,-28%[59 µM],.
CC1C(=NO)C(C)C(c2ccc(N(C)C)cc2)NC1c1ccc(N(C)C)cc1 (stereo not drawn),29%,-8%,40µM*,-5%[0.0925 µM],-29%
COc1cc(CN2CCN(S(=O)(=O)c3ccc(NC(C)=O)cc3)CC2)cc(OC)c1OC,?,22µM*,50µM*,25µM*,.
Cc1ccc2nc(/C(C#N)=C\c3ccc(N4CCOCC4)o3)[nH]c2c1,-3%,-26%,?,10µM*,-4%
CN=c1sc(C(=O)Nc2cccc(Cl)c2)cc(=O)n1C,-5%,45µM*,8%,9%[59 µM],0%
CN(Cc1ccccc1)C(=O)COC(=O)c1ccc(-n2cnnn2)cc1,11%,-12%,0%,?,.
CCC(CO)Oc1cc(NCc2ccccc2F)c2ncn(C(C)C)c2c1 (stereo not drawn),-3%,?,?,18%[2.33 µM],.
CC(=O)Nc1n[nH]c(=S)s1,?,5µM*,.,.,.
COc1ccccc1/C=C1\SC(=O)N(CC(=O)N(C)C2CCS(=O)(=O)C2)C1=O (stereo not drawn),27%,-28%,-15%,-12%[59 µM],21%
CCCCn1c(N)c(N(CCOC)C(=O)c2ccc(N3CCCC3=O)cc2)c(=O)[nH]c1=O,29%,-13%,10%,-4%[12.7 µM],.
CCN1CCN(c2ncnc3c2sc(=S)n3-c2ccccc2)CC1,34%,-20%,3%,50µM*,16%
CSCCC(NC(=O)C1CCC(C)CC1)C(=O)N1CCN(c2ccccn2)CC1 (stereo not drawn),20%,-12%,-30%,-41%,-17%
CCN(CC)CCCn1c(=S)[nH]c2cc(Cl)ccc2c1=O,42%,-24%,9%,?,1%
COCCNC(=O)C(c1ccncc1)N(C(=O)c1sc(C)nc1C)c1cccc(C)c1 (stereo not drawn),48%,-7%,-3%,8%,9%
Cc1cc2oc(=O)cc(CSc3nnc(-c4cccs4)o3)c2cc1C(C)C,-7%,89µM*,-8%,35µM*,-9%
Cc1ccc(-c2nnc(SCC(=O)CC(=O)Nc3ccccc3)n2C)cc1,57%,-13%[57.1 µM],-4%,-21%[59 µM],28%
CCn1c(=O)c(C(=O)CC#N)c(N)n(Cc2ccccc2)c1=O,28%,2%,-5%,.,6%
COc1ccc2nc(N3CCCC3)[nH]c2c1,26%,-19%,3%,5.6µM*,2%
COc1cccc(/C=C2\SC(=S)N(N3CCOCC3)C2=O)c1OC,?,?,18µM*,?,-20%
NNC(=O)CSc1c(-c2ccccc2)c2cc(Cl)ccc2[nH]c1=O,34%,-8%,-11%,6%[2.33 µM],5%
COc1ccc(CN2C(=O)c3cccnc3C2=O)cc1S(=O)(=O)NCc1ccc(C)o1,29%,8%,?,?,1%
